# Cycloheximide cs = counter-screen hit for Shiga toxin inhibitors, cycloheximide | cell reporter, cycloheximide protein synthesis inhibition counterscreen | max response, % | 300,000 compounds, 12% hits; in the data active = max response mostly above about 13%, no sharp cut-off; inactive = mostly below about 14%; note: read at 38.3 µM for the half of the compounds with a filed dose; 0% is about no effect
# TbPYK inhibitor = blocks Trypanosoma brucei pyruvate kinase; TbPYK enzyme, Kinase-Glo Plus ATP luminescence, 45 min; 410,000 compounds, 0.12% hits; Potency, µM (top dose mostly 76.8 µM), inactives show at the highest dose activity, negative = inhibition, hits mostly inhibitors; note: potency is the fitted concentration of half-maximal effect; % is set by controls: 0 for no effect and ±100 for the full control effect; nearly all actives have a fitted effect of over 50% in size
#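 Readout: single end-point luminescence (Kinase-Glo Plus, 10 min). Reaction conditions were TbPYK/substrate plus 130 uM ADP, 45 min at RT, pH 7.2 TEA buffer. No-enzyme wells served as controls, and data were normalized before concentration-response fitting.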
# RE007 growth inh = less growth of the S. pombe RE007 Vpr strain; S. pombe RE007 Vpr strain, BacTiter-Glo ATP luminescence, 24 h; Potency, µM (top dose mostly 92.2 µM), for the others: at the highest dose activity change, negative = less growth, hits mostly inhibitors; 360,000 compounds, 0.21% hits; active = well fitted falling curve with a large enough effect; inconclusive = small, poorly fitted or top-dose-only effect; inactive = no such curve, though single readings can be large or run the other way; note: potency is the fitted concentration of half-maximal effect; % is set by controls: 0 for no effect and ±100 for the full control effect; nearly all actives have a fitted effect of over 50% in size
#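 Fission yeast strain RE007, carrying one chromosomally integrated HIV-1 vpr copy, was seeded at OD 0.01 in PMG+AL medium with 23 nL pinned compound. After 24 h at 30 °C and 99% humidity, viability was read by BacTiter-Glo luminescence.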
# Shiga toxin inh = blocks Shiga toxin action in Vero cells; Vero cells, Shiga toxin protein synthesis inhibition reporter; inhibition, % at 38.7 µM; 290,000 compounds, 9.2% hits; AID 2315; in the data active = inhibition mostly above about 28%, no sharp cut-off; inactive = mostly below about 43%; note: 0% is about no effect
# LmPK inh = LmPK (Leishmania mexicana) enzyme inhibition; Q27686; purified LmPK, Kinase-Glo ATP luminescence, 1 h; Potency, µM (titrated, usually from 57.5 µM), for inactives: at the highest dose activity change, negative = inhibition, usual class: inhibitors; 290,000 compounds, 0.37% hits; note: potency is the fitted concentration of half-maximal effect; % is set by controls: 0 for no effect and ±100 for the full control effect
# Target sequence (Q27686 whole entry, looked up): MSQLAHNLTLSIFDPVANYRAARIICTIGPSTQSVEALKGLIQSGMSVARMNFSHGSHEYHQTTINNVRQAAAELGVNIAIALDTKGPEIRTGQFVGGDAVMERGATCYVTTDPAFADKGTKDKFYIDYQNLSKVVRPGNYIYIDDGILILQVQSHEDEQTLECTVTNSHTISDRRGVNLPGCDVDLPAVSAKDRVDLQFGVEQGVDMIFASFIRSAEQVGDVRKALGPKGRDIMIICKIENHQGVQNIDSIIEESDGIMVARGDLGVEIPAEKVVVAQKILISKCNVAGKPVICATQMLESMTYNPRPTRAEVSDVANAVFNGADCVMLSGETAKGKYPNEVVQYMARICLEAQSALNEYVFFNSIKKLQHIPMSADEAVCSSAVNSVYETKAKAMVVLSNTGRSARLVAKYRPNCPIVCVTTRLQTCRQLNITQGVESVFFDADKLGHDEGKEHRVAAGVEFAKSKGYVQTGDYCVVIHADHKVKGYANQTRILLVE
#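 Kinase-Glo luminescence read after 1 h RT reaction of 0.1 nM LmPK with 0.5 mM PEP and 0.1 mM ADP. Activity scaled between uninhibited and enzyme-free controls.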
# Giardia FBPA inh = blocks Giardia fructose-bisphosphate aldolase activity; purified Giardia FBPA; Potency, µM (top dose mostly 59.6 µM), inactives show at the top dose activity, negative = inhibition, usual class: inhibitors; 290,000 compounds, 0.71% hits; AID 2451; note: potency is the fitted concentration of half-maximal effect; % is set by controls: 0 for no effect and ±100 for the full control effect; nearly all actives have a fitted effect of over 55% in size
#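 Giardia FBPA (40 nM reagent) was preincubated 10 min at RT with compound (up to 57.5 uM final), then substrate plus GAPDH/TPI/NAD/arsenate coupling system with diaphorase/resazurin was added; resorufin fluorescence (525/598 nm) was read after 20 min.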
# * hit, by the source's call; i = inactive; ? = inconclusive; · = no result shown; + = active, no number; [ ] = remark or other dose. This excerpt belongs to a sample that is enriched for hits. Unless noted, calls come from the whole dose curve; as a rule, active = well fitted curve in the direction sought with a large enough effect; inconclusive = small, poorly fitted or top-dose-only effect, or another doubt; inactive = no such curve, though single readings can be large; an effect the other way counts as inactive or inconclusive.
SMILES,Cycloheximide cs,TbPYK inhibitor,RE007 growth inh,Shiga toxin inh,LmPK inh,Giardia FBPA inh
CC(C)(C)C1=CC=C(C(C)(C)C)C(=O)C1=O,-2,·,·,0,22µM*,7.9µM*
Cc1oc(-c2ccccc2F)nc1CS(=O)(=O)CC(=O)N1CCN(c2ccc(Cl)cc2)CC1,·,-4%,·,·,·,·
CC(=O)c1ccc(NC(=O)CSc2cn(CC(=O)N3CCCCC3)c3ccccc23)cc1,·,1%,·,·,·,·
CCC(=O)Nc1ccc(NC(=O)CCc2ccccc2)cn1,-3,-11%,6%,·,0%,-10%
COc1ccc(Nc2nccc3c2nnn3C)cc1,45*,1%,-19%,97*,-12%,0%
CN(C)c1ccc(C(=O)OCc2ccc(Br)cc2)cc1,16,1%,-6%,67*,0%,-1%
NCCCC[C@H](NC(=O)[C@@H]1CCCN1C(=O)[C@@H](N)CCCN=C(N)N)C(=O)N1CCC[C@H]1C(=O)N[C@@H](CCC(N)=O)C(=O)N[C@@H](CCC(N)=O)C(=O)N[C@@H](Cc1ccccc1)C(=O)O,-5,·,·,-10,·,2%
COc1ccc(C(=O)NNc2ncnc3c2cnn3-c2cccc(Cl)c2)cc1OC,·,-6%,·,·,·,·
O=C(Nc1nc2c(ccc3ccccc32)s1)c1cc([N+](=O)[O-])ccc1N1CCOCC1,45*,·,·,73*,-1%,-21%
C/C(CC(=O)Nc1ccc(N(C)C)cc1)=N\NC(=O)c1ccc([N+](=O)[O-])cc1Cl,18,-7%,-12%,27,1%,-24%
CCc1cc2c(=O)c(-c3nc4ccccc4[nH]3)coc2c(CN2CCCCC2C)c1O (centres undefined),-2,5%,-1%,-2,0%,2%
CCC1SC(=Nc2cccc(C)c2)NC1=O (centres undefined),4,-1%,-3%,-7,2%,4%
NC(=O)C1CCN(S(=O)(=O)c2cc3c(cc2Cl)NC(=O)CO3)CC1,·,-8%[15.4 µM],·,·,·,·
C[C@H]1Cc2c(-c3ccccc3)nc3c(c2CO1)CN(C(=O)NCc1ccco1)CC3,·,·,·,·,1%[11.5 µM],8%[12.9 µM]
CN(C)S(=O)(=O)c1cccc(NC(=S)Nc2cc(Cl)cc(Cl)c2)c1,-5,0%,1%,-16,-3%,?
CC(C)CO/N=C1/C[C@@H](O)[C@@H](O)[C@@H]2[C@H]3C(=O)N(c4ccc(F)cc4F)C(=O)[C@@H]3CC[C@@H]12,·,·,·,·,·,0%[12.9 µM]
Cc1nc2c(c(SCC(=O)Nc3ccccc3C(F)(F)F)n1)CCC2,·,0%,·,·,·,·
COc1cc(OC)cc(-c2nnc(SCc3c(F)cccc3Cl)o2)c1,44*,-11%,-7%,81*,2%,-1%
O=C(Nc1ccc(F)cc1F)NC1CC1,-2,1%,-2%,-10,-4%,1%
O=C(NCCSCc1c(F)cccc1Cl)C1CCN(S(=O)(=O)Cc2ccccc2)CC1,·,-1%,·,·,·,·
Cc1nc2c(ccc3c([N+](=O)[O-])cccc32)c(C)c1C,37*,2%,-1%,75,-3%,-5%
O=C1C[C@@H](c2ccccc2Cl)N1S(=O)(=O)c1ccccc1[N+](=O)[O-],-11,·,·,2,·,4%
Cn1c(=O)n(C)c2cc(/C=N/NC(N)=S)ccc21,-4,4%,7%,16,6%,?
[N-]=[N+]=NC(c1ccccc1)c1nc2ccccc2[nH]c1=O (centres undefined),27*,-8%,0%,28,-4%,-7%
Fc1cccc(Cc2noc(CN3CCCCC3c3ccccn3)n2)c1 (centres undefined),35*,-7%,1%,82,1%,-22%
SMILES,Cycloheximide cs,TbPYK inhibitor,RE007 growth inh,Shiga toxin inh,LmPK inh,Giardia FBPA inh
COc1ccc(-c2cc(C(=O)c3c(N)n(C)c(=O)n(C)c3=O)c3ccccc3n2)cc1,18*,-10%,-23%,4,-12%,4%
COCC(=O)N1CCC2(CCCN(C(=O)Nc3ccc(OC)cc3)C2)CC1,·,3%,·,·,·,3%
O=[N+]([O-])c1cccc(CNc2ccc3c(c2)CCC3)c1,19,12%,-15%,+,-7%,?
O=C(Cc1ccccc1)Nc1ccc(Cl)cn1,23*,1%,6%,42,1%,4%
COc1cc(/C=N/Nc2cccc(C)c2)ccc1OC(=O)c1cccs1,18*,-12%,138%,33,5%,-4%
O=C(NC1CC1)c1ccc2c(Cl)c3c(nc2c1)CCCC3,23*,-1%,?,68*,-4%,-3%
Cc1ccc2cc3cc(C(=O)NC4CC4)oc3nc2c1,26*,-11%,-1%,30,1%,-16%
NCCC[C@@H](CC(=O)N[C@@H]1CCCC[C@H]1C(=O)N[C@H](CC(=O)N[C@@H](CCC(=O)O)CC(=O)O)Cc1c[nH]c2ccccc12)NC(=O)C[C@H](Cc1c[nH]c2ccccc12)NC(=O)[C@@H]1CCCC[C@H]1N,·,·,·,·,·,-30%
COC(=O)C1=C(C)N(CC2CC2)C(=O)N[C@H]1CCc1ccccc1,·,·,·,·,·,6%
COc1ccc(-c2nc3ccccc3n2OCC(=O)O)cc1,21*,-2%,?,25,-29%,?
Cn1cc(SCC(=O)N2CCOCC2)c2ccccc21,22*,-25%,0%,93*,0%,-4%
Cc1ccc(-n2nc(C(=O)NCc3ccc(F)cc3Cl)c3c4ccccc4n(C)c3c2=O)cc1,·,4%,·,·,·,·
O=C(NCCN1CCOCC1)c1ccc(-c2ccccc2)cc1,25*,2%,-5%,38,-6%,0%
Cc1ccnc(Nc2nc(-c3ccc(O)cc3O)cs2)c1,25*,1%,?,22*,5%,9%
COc1ccccc1CNC(=O)C1CC(c2ccccc2[N+](=O)[O-])=NO1 (centres undefined),41*,4%,2%,96*,-1%,-1%
O=C(O)CCCc1nc(-c2ccc(Cl)cc2)no1,-2,-8%,5%,-17,-1%,8%
COc1cc(/C=N/NC(=O)/C(=C\c2ccc3c(c2)OCO3)NC(=O)c2ccccc2)ccc1O,-1,-4%,7%,8,-2%,-17%
Cc1cc(N/C(=N\S(=O)(=O)c2ccc(F)cc2F)c2ccccc2)no1,1,-2%,8%,26,2%,-1%
CCN(CC)C(=O)C1CCCN(c2ncnc3c2cnn3-c2ccc(Cl)cc2)C1 (centres undefined),23*,1%,5%,62*,-7%,-4%
COc1ccc(CCC(=O)Nc2sccc2C#N)cc1,51*,-7%,-17%,131*,?,-13%
CCn1nc(C)c(/C=N/NC(=O)c2ccoc2C)c1C,25*,?,-1%,70,?,·
O=C1c2ccccc2NC(c2ccc(O)cc2)N1/N=C/c1ccc(O)cc1 (centres undefined),19*,4%,7%,43*,1%,-16%
O=[N+]([O-])c1ccccc1COc1ccc(Cl)c2cccnc12,23*,-4%,-3%,62*,-16%,7%
Cc1ccc(SCC(=O)Nc2nccs2)cc1,42*,-4%,6%,71*,-3%,-7%
CC[n+]1c(/C=C2\C=C(C)CC(C)(C)C2)sc2ccccc21,-3,?,-14%,-9,-2%,-27%
CCOCCc1nn2c(=O)cc(COC(=O)c3ccc(NC(=O)C4CCCCC4)cc3)nc2s1,·,2%,·,·,·,·

# High-throughput results (PubChem)
